In PubChem BioAssay (NCI):
This is part of a sample that, as a whole, favours compounds with a hit. Of some 83,000 tested, about 20% had one in any assay.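 In brief: 96-well plates, 48 h treatment, single concentration, percent growth endpoint.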 Unmarked numbers belong to inactive results. Calls of active or inactive are those of the source. Rule for the calls: active = growth percent below 10; inactive = the rest.

What follows are molecules tested on HCT-116 colon (assay: NCI-60 one-dose screen, 48 h (100 = growth as untreated, 0 = no growth, -100 = all killed)). Conditions: 10 µM unless noted.

| Compound | growth |
| --- | --- |
| Cc1csc(/N=C(N)/N=C(\N)c2cccc(Br)c2)n1 | 88.8% |
| Clc1ccc2[nH]cc(-c3nn4cc(-c5ccncc5)nc4s3)c2c1 | 10.8% |
| NS(=O)(=O)c1ccc(Nc2nc(Nc3ccccc3)nc(N3N=C(c4ccc(Cl)cc4)CC3c3ccc(Cl)cc3)n2)cc1 (stereo not given) | 14.1% |
| NC1[C@H]2CN(c3cnc(C(=O)Nc4cc(F)cc5cccnc45)cn3)C[C@@H]12 (stereo not given in full) | 10.7% |
| Cn1ncc2c(C(=O)c3ccc(F)cc3)nc(C(C)(C)C)nc21 | 95.3% |
| COc1ccc(C2c3[nH]c4ccc(Cl)cc4c3CCN2c2oc(CO)nc2C#N)cc1 (stereo not given) | 32.1% |
| Cc1ccc(Nc2nc(SC(C)C)nc(-c3ccccc3)c2C#N)cc1 | 92.1% |
| O=C1CSC(c2cn(-c3ccccc3)nc2-c2ccc(Cl)cc2)N1c1ccccc1 (stereo not given) | 95.4% |
| O=C1Nc2ccc(F)cc2/C1=C\C(=O)c1ccc(NS(=O)(=O)c2ccccc2)cc1 | 56.9% |
| COc1ccc2[nH]cc(-c3nn4cc(-c5ccncc5)nc4s3)c2c1 | 52.8% |
| CC1=C(C)C(=O)C(Nc2ccc(C)cc2)=C(Br)C1=O | 35.4% |
| CC(Nc1ncnc2ccc(-c3cnc4cnccn34)cc12)c1ccccc1 (stereo not given) | 72.3% |
| Cc1ccc2c(n1)C(=O)C(Cl)=C(Nc1ccc(C(=O)OC(C)(C)C)cc1)C2=O | -70.5% [9.25 µM] (active) |
| CCOC(=O)c1c(NC(=O)c2cccc(C(F)(F)F)c2)sc2c1CCC(=O)C2 | 12.3% |
| C/C(=N\NC(=O)/C=C/CC(=O)O)c1nnn(-c2ccc([N+](=O)[O-])cc2)c1C | 97.9% |
| Cc1[nH]c(C(=O)Nc2ccccc2OCc2cccc(C(=O)NC3CCNC3)c2)c(Cl)c1Cl (stereo not given) | -61.2% (active) |
| N#Cc1nc(-c2ccccc2)oc1N1CCC(C2(C(F)(F)F)N=N2)CC1 | 104% |
| CNC(=O)c1cc(-n2ccc3cc(NC(=O)Nc4ccc(N5CCN(C)CC5)c(C(F)(F)F)c4)ccc32)ccn1 | -17.4% (active) |
| NS(=O)(=O)c1nnc(/N=C/c2c(O)[nH]c3ccccc23)s1 | 94.5% |
| C#C[C@]1(O)CC[C@H]2[C@@H]3CC=C4c5sc(NCc6ccccc6)nc5CC[C@]4(C)[C@H]3CC[C@@]21C | 12.5% |

| Compound | growth |
| --- | --- |
| CCOC(=O)c1c(NC(=O)c2ccc(C(F)(F)F)cc2)sc2c(CN3CCN(C)CC3)c(O)ccc12 | -92.5% (active) |
| CC(Nc1c(C#N)cnc2ccc(-c3cncc(-c4n[nH]c(=O)o4)c3)cc12)c1ccccc1 (stereo not given) | 0.0701% (active) |
| Cc1ccc(-c2cc3nc(C(Cl)Cl)nc(-c4ccc(S(=O)(=O)N(C)C)cc4)n3n2)cc1 | 62.9% |
| O=C(N/N=C\c1ccc([N+](=O)[O-])cc1)c1ccc2nc(-c3ccc(Br)cc3)[nH]c2c1 | -37.2% (active) |
| CN(C)S(=O)(=O)c1ccc(-c2nc(C(Cl)Cl)nc3cc(-c4ccccc4)nn23)cc1 | 72.3% |
| OCC(Nc1ncnc2ccc(-c3cnc4cnccn34)cc12)c1ccccc1 (stereo not given) | 79.3% |
| COc1ccc(/C=N/N=C(/c2ccccc2)c2ccc3nc(-c4ccc(Cl)cc4)[nH]c3c2)cc1 | 75.4% |
| CCN(CC)S(=O)(=O)c1ccc(-c2nc(C(Cl)Cl)nc3cc(C)nn23)cc1 | 10% |
| CN(C)CCNc1ccc2ncc(C#Cc3cncc(C(=O)Nc4ccc(CN5CCN(C)CC5)c(C(F)(F)F)c4)c3)n2n1 | 5.01% (active) |
| COc1ccc(-c2nc(C#N)c(N3CCC(S(=O)(=O)N4CCOCC4)CC3)o2)cc1 | 110% |
| COc1ccc(OC)c(CCn2cncc2-c2c[nH]c3ccc(Cl)cc23)c1 | 34.5% |
| NC(=O)c1c(NC(=O)c2ccc(C(F)(F)F)cc2)sc2c1CCC(=O)C2 | 3.88% (active) |
| CN1CCN(c2ccc(Nc3nc(NCCNC(=O)c4ccccc4)c4sccc4n3)cc2)CC1 | 0.236% (active) |
| Cc1ccc(S(=O)(=O)NCCCNc2nc(Nc3ccc(N4CCN(C)CC4)cc3)nc3ccsc23)cc1 | 5.69% (active) |
| COc1ccc(/C(=N\N=C(N)N)c2ccc(Cl)cc2)cc1OC | 34.8% |
| CCOC(=O)c1cccnc1Nc1ccc(NC(=O)Nc2ccc(Cl)c(C(F)(F)F)c2)cc1 | 16.4% |
| O=C1[C@@H]2Cc3c([nH]c4ccccc34)[C@H](c3ccc(Cl)cc3)N2C(=O)CN1C1CCN(Cc2ccccc2)CC1 | 25.5% |
| CC1=Cc2ccccc2OC12C=Cc1ccccc1O2 (stereo not given) | 99.3% |
| C#CCOc1cccc(/C(N)=N/C(N)=N/c2nc3ccccc3s2)c1 | 80.4% |
| CC(Nc1ncnc2ccc(-c3cnc(N)nc3)cc12)c1ccccc1 (stereo not given) | 33% |
